Data reported in PubChem BioAssay (NCATS).
Results filed as inconclusive are left out. Unmarked numbers belong to inactive results. Activity calls are given as the source filed them. Calls follow the shape of the full dose curve.

Experiment: Validation screen for inhibitors of Lassa infection (AID 463096)
Details: Lassa virus infection, cell-based; series mostly up to 46.1 µM; activity change, negative = inhibition: at the top concentration
% is scaled to controls: 0 for no effect and ±100 for the full control effect; potency is read from the fitted curve at half-maximal effect.

Compound	activity change, negative = inhibition [%]	Potency
C[C@]12CCC(=O)C=C1CC[C@@H]1[C@@H]2CC[C@@]2(C)[C@H]1CC[C@]2(O)C(=O)CO	5.99	–
NS(=O)(=O)c1cc2c(cc1Cl)NCNS2(=O)=O	-17.8	–
CCCN(CCC)C(=O)C(CCC(=O)O)NC(=O)c1ccccc1 (stereo not given)	0.851	–
Cn1c(=O)c2c(ncn2C)n(C)c1=O	-6.44	–
CCNC(=O)N1CCN(CCCC(c2ccc(F)cc2)c2ccc(F)cc2)CC1	-4.65	–
COc1ccc2c(c1)c(CC(=O)O)c(C)n2C(=O)c1ccc(Cl)cc1	24.6	–
CCCCNc1ccc(C(=O)OCCN(C)C)cc1	3.36	–
CCCOc1ccccc1-c1nc2n[nH]nc2c(=O)[nH]1	24.1	–
CN(C(=O)CCCOc1ccc2[nH]c(=O)ccc2c1)C1CCCCC1	-5.92	–
Cc1[nH]c(=O)c(C#N)cc1-c1ccc2nccn2c1	13.2	–
NCCc1cnc[nH]1	4.44	–
C[C@]12C=CC(=O)C=C1CC[C@H]1[C@@H]3C[C@@H](O)[C@](O)(C(=O)CO)[C@@]3(C)C[C@H](O)[C@@]12F	-9.77	–
COc1ccccc1N1CCN(CC(O)COc2cccc3ccccc23)CC1 (stereo not given)	-37.9	–
c1cnc(N2CCN(Cc3ccc4c(c3)OCO4)CC2)nc1	41.6	–
CCOC(=O)C(C)(C)Oc1ccc(Cl)cc1	4.17	–
CC(C(O)c1ccc(O)cc1)N1CCC(Cc2ccccc2)CC1 (stereo not given)	-45.1	–
NC(N)=NCCC[C@H](N)C(=O)O	9.02	–
Cc1cc(C(C)(C)C)cc(C)c1CC1=NCCN1	-37	–

Compound	activity change, negative = inhibition [%]	Potency
Fc1ccc(C(c2ccc(F)cc2)N2CCN(C/C=C/c3ccccc3)CC2)cc1	-47.7	–
CNCCC(Oc1ccccc1OC)c1ccccc1 (stereo not given)	-10.8	–
O=C(CCNNC(=O)c1ccncc1)NCc1ccccc1	-1.99	–
O=C(CCCN1CCC(O)(c2cccc(C(F)(F)F)c2)CC1)c1ccc(F)cc1	-37.3	–
Cc1ccc(C(=O)Nc2ccc(S(=O)(=O)O)c3cc(S(=O)(=O)O)cc(S(=O)(=O)O)c23)cc1NC(=O)c1cccc(NC(=O)Nc2cccc(C(=O)Nc3cc(C(=O)Nc4ccc(S(=O)(=O)O)c5cc(S(=O)(=O)O)cc(S(=O)(=O)O)c45)ccc3C)c2)c1	-19.5	–
C[n+]1cc2c3c(ccc2c2ccc4cc5c(cc4c21)OCO5)OCO3	–	2 µM (active)
O=C(Nc1ccc([N+](=O)[O-])cc1Cl)c1cc(Cl)ccc1O	–	5.01 µM (active)
CC1=C(CC(=O)O)c2cc(F)ccc2/C1=C\c1ccc(S(C)(=O)=O)cc1	21.2	–
c1cc(CN2CCCCC2)cc(OCCCNc2nc3ccccc3s2)c1	-47.7	–
NCCc1ccc(O)c(O)c1	-19.6	–
CC(C)NCC(O)COc1ccc(COCCOC(C)C)cc1 (stereo not given)	-2.19	–
CN(C)C/C=C(/c1ccc(Br)cc1)c1cccnc1	-28.8	–
C(=C\c1ccccc1)/CN1CCN(C(c2ccccc2)c2ccccc2)CC1	-22.7	–
CCCCNc1cc(C(=O)O)cc(S(N)(=O)=O)c1Oc1ccccc1	-28.3	–
O=C(O)CCc1nc(-c2ccccc2)c(-c2ccccc2)o1	-8.35	–
C[C@]12CCC(=O)C=C1CC[C@@H]1[C@@H]2C(=O)C[C@@]2(C)[C@H]1CC[C@]2(O)C(=O)CO	31.1	–
Clc1ccc(Cn2c(CN3CCCC3)nc3ccccc32)cc1	-22.1	–
